# Results published in the supplement of paper PMC12282887.
# ± gives the standard deviation of the averaged measurements.
# System: E. coli BW25113 marRABp lux reporter
# Test: promoter activity interaction Z-score (Lux/OD deviation from empty-vector control); higher = stronger promoter induction by the compound
# Method: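 E. coli BW25113 (wild type or ΔmarA/ΔsoxS/Δrob) carrying pTU175 luxCDABE promoter reporters was grown in LB in 384-well plates at 37°C with each of 94 compounds at 4 two-fold concentrations, in biological duplicates. Luminescence and OD600 were read every 30 min for 12 h and integrated as AUC over 8 h (0-8 h WT, 1-9 h mutants). Lux AUC was divided by OD AUC; the interaction score is the residual of a Huber robust fit of each promoter against the empty-vector control, then Z-transformed per promoter.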
structure (smiles),measurement,setting,value
Cc1ncc([N+](=O)[O-])n1CCO [Metronidazole],promoter activity interaction Z-score,"0.11 µg/ml, genetic background: wild type",0.18 ± 0.22
same,promoter activity interaction Z-score,"0.11 µg/ml, genetic background: ΔmarA",-0.0383 ± 0.16
same,promoter activity interaction Z-score,"0.11 µg/ml, genetic background: Δrob",-0.0923 ± 0.23
same,promoter activity interaction Z-score,"0.11 µg/ml, genetic background: ΔsoxS",-0.209 ± 0.08
same,promoter activity interaction Z-score,"0.21 µg/ml, genetic background: wild type",0.0869 ± 0.33
same,promoter activity interaction Z-score,"0.21 µg/ml, genetic background: ΔmarA",-0.213 ± 0.16
same,promoter activity interaction Z-score,"0.21 µg/ml, genetic background: Δrob",0.0389 ± 0.047
same,promoter activity interaction Z-score,"0.21 µg/ml, genetic background: ΔsoxS",0.0145 ± 0.012
same,promoter activity interaction Z-score,"0.43 µg/ml, genetic background: wild type",-0.113 ± 0.25
same,promoter activity interaction Z-score,"0.43 µg/ml, genetic background: ΔmarA",0.07 ± 0.011
same,promoter activity interaction Z-score,"0.43 µg/ml, genetic background: Δrob",0.119 ± 0.23
same,promoter activity interaction Z-score,"0.43 µg/ml, genetic background: ΔsoxS",-0.0739 ± 0.18
same,promoter activity interaction Z-score,"0.86 µg/ml, genetic background: wild type",0.0285 ± 0.35
same,promoter activity interaction Z-score,"0.86 µg/ml, genetic background: ΔmarA",0.0853 ± 0.054
same,promoter activity interaction Z-score,"0.86 µg/ml, genetic background: Δrob",0.0343 ± 0.03
same,promoter activity interaction Z-score,"0.86 µg/ml, genetic background: ΔsoxS",-0.0303 ± 0.042
COc1cc(C=O)ccc1O [Vanillin],promoter activity interaction Z-score,"19 µg/ml, genetic background: wild type",-0.156 ± 0.018
same,promoter activity interaction Z-score,"19 µg/ml, genetic background: ΔmarA",-0.451 ± 0.34
same,promoter activity interaction Z-score,"19 µg/ml, genetic background: Δrob",0.0366 ± 0.23
same,promoter activity interaction Z-score,"19 µg/ml, genetic background: ΔsoxS",-0.21 ± 0.21
same,promoter activity interaction Z-score,"38 µg/ml, genetic background: wild type",0.304 ± 0.065
same,promoter activity interaction Z-score,"38 µg/ml, genetic background: ΔmarA",0.0122 ± 0.2
same,promoter activity interaction Z-score,"38 µg/ml, genetic background: Δrob",0.119 ± 0.4
same,promoter activity interaction Z-score,"38 µg/ml, genetic background: ΔsoxS",-0.0492 ± 0.056
same,promoter activity interaction Z-score,"76.1 µg/ml, genetic background: wild type",0.913 ± 0.07
same,promoter activity interaction Z-score,"76.1 µg/ml, genetic background: ΔmarA",0.599 ± 0.31
same,promoter activity interaction Z-score,"76.1 µg/ml, genetic background: Δrob",0.595 ± 0.066
same,promoter activity interaction Z-score,"76.1 µg/ml, genetic background: ΔsoxS",0.224 ± 0.12
same,promoter activity interaction Z-score,"152.1 µg/ml, genetic background: wild type",1.28 ± 0.41
same,promoter activity interaction Z-score,"152.1 µg/ml, genetic background: ΔmarA",1.702 ± 0.0098
same,promoter activity interaction Z-score,"152.1 µg/ml, genetic background: Δrob",1.077 ± 0.0082
same,promoter activity interaction Z-score,"152.1 µg/ml, genetic background: ΔsoxS",0.812 ± 0.084
COc1ccc(CCN(C)CCCC(C#N)(c2ccc(OC)c(OC)c2)C(C)C)cc1OC (stereo not drawn) [Verapamil],promoter activity interaction Z-score,"28.4 µg/ml, genetic background: wild type",0.257 ± 0.13
same,promoter activity interaction Z-score,"28.4 µg/ml, genetic background: ΔmarA",0.21 ± 0.17
same,promoter activity interaction Z-score,"28.4 µg/ml, genetic background: Δrob",0.064 ± 0.21
same,promoter activity interaction Z-score,"28.4 µg/ml, genetic background: ΔsoxS",-0.241 ± 0.54
same,promoter activity interaction Z-score,"56.8 µg/ml, genetic background: wild type",0.22 ± 0.12
same,promoter activity interaction Z-score,"56.8 µg/ml, genetic background: ΔmarA",0.273 ± 0.099
same,promoter activity interaction Z-score,"56.8 µg/ml, genetic background: Δrob",0.311 ± 0.47
same,promoter activity interaction Z-score,"56.8 µg/ml, genetic background: ΔsoxS",0.0416 ± 0.54
same,promoter activity interaction Z-score,"113.7 µg/ml, genetic background: wild type",0.853 ± 0.13
same,promoter activity interaction Z-score,"113.7 µg/ml, genetic background: ΔmarA",0.923 ± 0.54
same,promoter activity interaction Z-score,"113.7 µg/ml, genetic background: Δrob",0.659 ± 0.32
same,promoter activity interaction Z-score,"113.7 µg/ml, genetic background: ΔsoxS",0.193 ± 0.7
same,promoter activity interaction Z-score,"227.3 µg/ml, genetic background: wild type",0.957 ± 0.16
same,promoter activity interaction Z-score,"227.3 µg/ml, genetic background: ΔmarA",1.14 ± 0.38
same,promoter activity interaction Z-score,"227.3 µg/ml, genetic background: Δrob",0.739 ± 0.49
same,promoter activity interaction Z-score,"227.3 µg/ml, genetic background: ΔsoxS",0.385 ± 0.48
